In test [1] the target is Retinoic acid receptor RXR-alpha (Homo sapiens) (UniProt P19793). As to the kind of experiment: qHTS assay for small molecule agonists of retinoid X receptor alpha signaling (AID 588544; calls by dose curve;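 further: 0% = DMSO basal wells and 100% = reference agonist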). Background: In qHTS, concentration-response curves come from the screen itself.
Test [2] is described as follows: qHTS assay for small molecule antagonists of retinoid X receptor alpha signaling (AID 588546; active means well fitted inhibition curve with a large enough effect in the signal ratio, with a control signal flat, not every such curve was filed as active; the % refers to the signal ratio;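 further: cells stimulated with 9-cis-retinoic acid as agonist; on the % scale 0 is the no-effect control and ±100 the full control effect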). The conditions noted are these: HEK293T RXRa-UAS-bla, beta-lactamase ratio, antagonist mode; measured here: W530 green channel, cytotoxicity proxy. In outline: (§1)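 Beta-lactamase reporter inhibition, read as CCF4 fluorescence ratio (ex 405, em 460/530 nm) after 2 h at RT. HEK293T UAS-bla cells, 2500/well, were stimulated with 9-cis-RA at 500 or 100 nM final alongside test compound for 18 h at 37 C.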

Test [3] deals with Retinoic acid receptor RXR-alpha (Homo sapiens) (UniProt P19793). The description is as above. To be noted: HEK293T RXRa-UAS-bla, beta-lactamase ratio, antagonist mode. In outline: as §1
For test [4], the target named is Thyroid hormone receptor beta (Homo sapiens) (UniProt P10828). As to the kind of experiment: qHTS assay for small molecule antagonists of thyroid hormone receptor beta signaling (AID 588547; active means well fitted inhibition curve with a large enough effect in the signal ratio, with a control signal flat, not every such curve was filed as active; the % refers to the signal ratio;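 further: cells stimulated with 0.4 nM T3 agonist during compound exposure; on the % scale 0 is the no-effect control and ±100 the full control effect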). The conditions noted are these: TR-UAS-bla HEK293, beta-lactamase ratio, antagonist mode, 18 h. In outline: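 TR-UAS-bla GripTite HEK293 cells in 2% charcoal/dextran FBS medium; compounds 0.59 nM to 92 uM with T3 at 0.4nM final, 18 h at 37 C. Beta-lactamase read by CCF4 fluorescence (460/530 nm); Hill fits gave IC50 and efficacy.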
Thyroid hormone receptor beta (Homo sapiens), sequence (P10828 whole entry, looked up): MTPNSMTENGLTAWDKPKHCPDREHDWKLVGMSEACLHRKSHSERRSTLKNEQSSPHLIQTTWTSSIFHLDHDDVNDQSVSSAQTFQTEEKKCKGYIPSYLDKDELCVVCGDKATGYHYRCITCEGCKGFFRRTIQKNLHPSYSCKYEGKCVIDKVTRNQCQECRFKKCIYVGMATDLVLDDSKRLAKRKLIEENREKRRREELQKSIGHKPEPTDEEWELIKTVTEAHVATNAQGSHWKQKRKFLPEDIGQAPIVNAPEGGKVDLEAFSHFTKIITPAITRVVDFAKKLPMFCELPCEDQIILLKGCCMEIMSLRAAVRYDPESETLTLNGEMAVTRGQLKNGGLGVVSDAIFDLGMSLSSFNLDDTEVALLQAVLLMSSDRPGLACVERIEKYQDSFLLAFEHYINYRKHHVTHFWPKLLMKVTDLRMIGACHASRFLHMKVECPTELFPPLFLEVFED

Test [5] has as its target Voltage-gated inwardly rectifying potassium channel KCNH2 (Homo sapiens) (UniProt Q12809). As to the kind of experiment: qHTS Assay for Small Molecule Inhibitors of the Human hERG Channel Activity (AID 588834).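 Further: top concentration of the series differs between compounds; on the % scale 0 is the no-effect control and ±100 the full control effect; lower thallium flux fluorescence means stronger hERG block; nearly all actives have a fitted effect of over 50% in size.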 The procedure, abridged: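 hERG block measured as reduced thallium-dye (FluxOR) fluorescence after stimulation buffer addition, read over 2 min. Cells were hERG-BacMam-transduced U2OS exposed to compound ~10 min […]; concentration-response fitted with Hill equation for AC50.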

Test [6] concerns the target Luciferin 4-monooxygenase (Photinus pyralis) (UniProt P08659). Nature of the test: Biochemical firefly luciferase enzyme assay for NPC (AID 624030).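 Further: purified P. pyralis luciferase at 10 nM with luciferin and ATP substrate; 0% = DMSO and -100% = full luciferase inhibition by PTC124 control; nearly all actives have a fitted effect of over 70% in size.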 In outline:
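Purified P. pyralis luciferase at 10 nM in 50 mM Tris Acetate (final), luminescence read within 5 minutes of enzyme addition to compounds. Activity normalised to PTC124 versus DMSO; concentration-response curves classed by r2, magnitude and activity.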

A short description of test [7]: qHTS assay for small molecule agonists of the antioxidant response element (ARE) signaling pathway (AID 651741; active means well fitted activation curve with a large enough effect in the signal ratio; the % refers to the signal ratio; further: % of control where 0% means no effect). The procedure, abridged:
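Stably integrated ARE-beta-lactamase reporter HepG2 cells; 16 h compound incubation, 37 C; LiveBLAzer FRET substrate 2 h at room temperature; fluorescence intensity.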

Test [8] in a line: qHTS assay for small molecule activators of the p53 signaling pathway (AID 651743; active means well fitted activation curve with a large enough effect in the signal ratio, not every such curve was filed as active; the % refers to the signal ratio; further: % of control where 0% means no effect). The conditions noted are these: HCT-116 p53RE-bla, beta-lactamase FRET ratio, 16 h; activation: stronger effect = higher value. The procedure, abridged:
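Following 16 hours of compound exposure at 37 C, HCT-116 cells bearing the p53RE-bla reporter were loaded with LiveBLAzer B/G FRET substrate for 2 hours at room temperature and fluorescence intensity was recorded.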

Test [9] can be described thus: qHTS assay for small molecule disruptors of the mitochondrial membrane potential - 1 hr assay (AID 651754; calls by dose curve; further: on the % scale 0 is the no-effect control and ±100 the full control effect; nearly all actives have a fitted effect of over 35% in size). In outline: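 Loss of mitochondrial potential shifts the cationic dye from red mitochondrial aggregates to green cytoplasmic monomers. Cells (HepG2) are treated with compound for 1 hr before a 30 min dye incubation at 37C.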
Test [10] is described as follows: qHTS assay for small molecule disruptors of the mitochondrial membrane potential - 5 hr assay (AID 651755; calls by dose curve; further: on the % scale 0 is the no-effect control and ±100 the full control effect; nearly all actives have a fitted effect of over 40% in size). In outline: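 Read-out: ratiometric Mito-MPS fluorescence, green monomer (ex 490/em 535) vs red mitochondrial aggregate (ex 540/em 590). HepG2 cells treated 5 hr at 37C before 30 min dye loading.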
Test [11] deals with Tumor necrosis factor (Homo sapiens) (UniProt P01375). Nature of the test: qHTS assay to identify small molecules that stimulate Tumor Necrosis Factor-alpha (TNF-alpha) secretion (AID 651757; active means well fitted curve in the direction sought with a large enough effect in the signal ratio; the % refers to the signal ratio; further: 0% is about no effect). The procedure, abridged: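 Human monocytic THP-1 cells are plated, treated with compound and held at 37 C for 17 hrs. Labeled anti-TNF-alpha antibody mixture is then added; after 3 hr at room temperature, TR-FRET signal reports secreted TNF-alpha.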
Tumor necrosis factor (Homo sapiens), sequence (P01375 whole entry, looked up): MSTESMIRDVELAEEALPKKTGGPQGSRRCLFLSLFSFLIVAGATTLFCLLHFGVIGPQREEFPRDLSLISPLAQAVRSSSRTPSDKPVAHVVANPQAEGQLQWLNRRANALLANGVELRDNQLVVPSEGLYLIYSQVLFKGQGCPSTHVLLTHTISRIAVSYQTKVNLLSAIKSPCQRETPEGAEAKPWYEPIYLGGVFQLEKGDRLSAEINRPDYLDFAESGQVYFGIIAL

Test [12] concerns the target Peroxisome proliferator-activated receptor alpha (Homo sapiens) (UniProt Q07869). As to the kind of experiment: qHTS assay for small molecule agonists of the peroxisome proliferator-activated receptor alpha (PPARalpha) signaling pathway (AID 651778). Further: % of control where 0% means no effect. To be noted: PathHunter PPARalpha complementation, chemiluminescence, 6 h; stronger effect = higher value. In outline:
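Enzyme-fragment complementation assay in which ligand-bound PPARalpha translocates and forms an active enzyme that generates chemiluminescence. Cells were plated overnight, exposed to compound for 6 hr at 37 C, and then given detection reagent for 60 min at room temperature.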

Test [13] in a line: qHTS assay for small molecule agonists of the antioxidant response element (ARE) signaling pathway measured by Nrf2-dependant transcriptional activity (AID 720636; active means well fitted curve in the direction sought with a large enough effect in the repeat runs; an effect the other way counts as inactive or inconclusive; further: % of control where 0% means no effect). The procedure, abridged: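 ARE-luc HepG2 cells carrying an Nrf2-responsive luciferase reporter were plated in medium with 1% dialyzed FBS, left 6 hr at 37 C to attach, then exposed to compound for 16 hr. Luciferase luminescence was read after ONE-Glo addition.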

Test [14] in a line: qHTS assay for small molecule antagonists of the retinoid-related orphan receptor gamma (ROR-gamma) signaling pathway - cell viability counter screen (AID 720652; active means well fitted curve in the direction sought with a large enough effect in the repeat runs; an effect the other way counts as inactive or inconclusive;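 further: CHO reporter cells with doxycycline-induced ROR-gamma expression; compound exposure lasted 16 hr before ATP read; on the % scale 0 is the no-effect control and ±100 the full control effect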). The procedure, abridged: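 Steps: seed CHO cells bearing TET-inducible ROR and ROR response element-luciferase; rest 5 hr at 37 C; add compound, then doxycycline; incubate 16 hr; add CellTiter-Glo and read luminescence as ATP-based viability.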

Test [15] is described as follows: qHTS Assay for Identifying Gametocytocidal Compounds (AID 743244).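 Further: on the % scale 0 is the no-effect control and ±100 the full control effect; actives lower the fluorescent signal which means gametocytes are killed.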 To be noted: P. falciparum 3D7 stage III-V gametocytes, alamarBlue, 72 h; max response: stronger effect = lower value. In outline: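 Compounds are pinned into medium, gametocytes (stage III–V, 3D7, 20,000 cells/well) added, and plates held 72 h at 37 °C in 5% CO2. AlamarBlue follows for 24 h before fluorescence reading.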

Test [16] can be described thus: qHTS assay for cell viability of HEK293 cells (AID 743288). Further: on the % scale 0 is the no-effect control and ±100 the full control effect; nearly all actives have a fitted effect of over 50% in size. To be noted: ATP luminescence (CellTiter-Glo), 18 h; max response: stronger effect = lower value. The procedure, abridged:
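Readout is luciferase-coupled ATP content (CellTiter-Glo luminescence, 30 min room temperature) as a measure of metabolically competent cells. Parental HEK293 cells were plated 5 h or more before compound addition, then treated 18 h at 37 C.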

Test [17] is described as follows: qHTS assay for cell viability of the p53RE-bla HCT-116 cell line (AID 743292). Further: on the % scale 0 is the no-effect control and ±100 the full control effect; nearly all actives have a fitted effect of over 55% in size. In outline:
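CellSensor p53RE-bla HCT-116 cells, 4,000/well, preincubated 5 h at 37 C, then exposed to compounds in DMSO for 16 h at 37 C. Viability read as CellTiter-Glo luminescence (intracellular ATP) after 30 min at room temperature.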

Test [18] is described as follows: P-glycoprotein substrates identified in KB-8-5-11 adenocarcinoma cell line, qHTS therapeutic library screen (AID 1346987). Further: on the % scale 0 is the no-effect control and ±100 the full control effect; nearly all actives have a fitted effect of over 65% in size. The procedure, abridged: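 Luminescence from CellTiter-Glo, read 5 min after addition, quantified survival of KB-8-5-11 (P-gp-overexpressing) cells exposed to compounds for 72 h. AC50 was derived from concentration-response curves.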
A short description of test [19]: Drug repurposing screens with cells derived from glioblastoma tumor samples (AID 1345199). Further: on the % scale 0 is the no-effect control and ±100 the full control effect; nearly all actives have a fitted effect of over 40% in size. To be noted: GBM patient neurospheres viability, ATP luminescence, 48 h; Potency: tumour line A; series mostly up to 45.9 µM. The procedure, abridged: (§2)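 Primary testing used CD133+ neurospheres from four GBM patients, seven concentrations, 48 h exposure and ATP-based viability; confirmation added three slower-growing patient lines.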

In test [20] the test system is astro. The description is as above. To be noted: viability, ATP luminescence, 48 h; series mostly up to 45.9 µM. In outline:
as §2

Test [21] addresses Nuclear receptor subfamily 1 group I member 2 (Rattus norvegicus) (UniProt Q9R1A7). As to the kind of experiment: qHTS assay for small molecule activators of the rat pregnane X receptor (rPXR) signaling pathway (AID 651751; call rule not given here; further: 0% is about no effect). The conditions noted are these: rPXR reporter cells, luciferase (One-Glo), 24 h.
Test [22] can be described thus: qHTS assay for small molecule activators of the human pregnane X receptor (PXR) signaling pathway (AID 720659; call rule not given here; further: 0% is about no effect).

Inconclusive results are not listed. Activity calls are given as the source filed them. Unless noted, the call rests on the fitted dose curve; in most records, active means well fitted curve in the direction sought with a large enough effect; inconclusive means small, poorly fitted or top-dose-only effect, or another doubt; inactive means no such curve, though single readings can be large; an effect the other way counts as inactive or inconclusive.

One molecule from PubChem BioAssay (NCATS) can be followed below.

Luciferin 4-monooxygenase (Photinus pyralis), sequence (P08659 whole entry, looked up): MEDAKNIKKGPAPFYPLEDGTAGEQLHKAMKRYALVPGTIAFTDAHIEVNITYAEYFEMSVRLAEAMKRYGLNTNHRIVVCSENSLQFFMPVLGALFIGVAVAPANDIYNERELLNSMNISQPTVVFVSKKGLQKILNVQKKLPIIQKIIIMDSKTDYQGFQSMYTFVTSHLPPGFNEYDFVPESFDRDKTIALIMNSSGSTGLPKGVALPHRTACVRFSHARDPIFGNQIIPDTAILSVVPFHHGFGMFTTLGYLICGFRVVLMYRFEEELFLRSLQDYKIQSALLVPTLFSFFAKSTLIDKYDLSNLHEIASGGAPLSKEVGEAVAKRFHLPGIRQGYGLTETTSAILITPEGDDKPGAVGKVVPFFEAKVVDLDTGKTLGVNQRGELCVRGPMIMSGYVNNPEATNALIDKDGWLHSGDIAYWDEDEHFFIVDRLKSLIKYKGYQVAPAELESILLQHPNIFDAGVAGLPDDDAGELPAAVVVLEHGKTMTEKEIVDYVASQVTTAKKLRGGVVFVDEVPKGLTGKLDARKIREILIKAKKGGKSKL
Retinoic acid receptor RXR-alpha (Homo sapiens), sequence (P19793 whole entry, looked up): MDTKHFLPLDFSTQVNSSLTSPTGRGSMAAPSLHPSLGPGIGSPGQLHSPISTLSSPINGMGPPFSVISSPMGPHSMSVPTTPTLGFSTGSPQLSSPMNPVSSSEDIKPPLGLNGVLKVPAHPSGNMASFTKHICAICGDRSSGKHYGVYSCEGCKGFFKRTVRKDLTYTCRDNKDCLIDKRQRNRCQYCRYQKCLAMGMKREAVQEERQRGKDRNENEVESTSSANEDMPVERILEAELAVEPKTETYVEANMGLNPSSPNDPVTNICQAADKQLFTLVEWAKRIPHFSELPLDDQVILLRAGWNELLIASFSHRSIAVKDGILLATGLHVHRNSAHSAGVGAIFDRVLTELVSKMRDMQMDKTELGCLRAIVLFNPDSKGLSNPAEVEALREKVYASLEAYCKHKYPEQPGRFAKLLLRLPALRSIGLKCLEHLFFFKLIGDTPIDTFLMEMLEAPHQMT
Voltage-gated inwardly rectifying potassium channel KCNH2 (Homo sapiens), sequence (Q12809 whole entry, looked up): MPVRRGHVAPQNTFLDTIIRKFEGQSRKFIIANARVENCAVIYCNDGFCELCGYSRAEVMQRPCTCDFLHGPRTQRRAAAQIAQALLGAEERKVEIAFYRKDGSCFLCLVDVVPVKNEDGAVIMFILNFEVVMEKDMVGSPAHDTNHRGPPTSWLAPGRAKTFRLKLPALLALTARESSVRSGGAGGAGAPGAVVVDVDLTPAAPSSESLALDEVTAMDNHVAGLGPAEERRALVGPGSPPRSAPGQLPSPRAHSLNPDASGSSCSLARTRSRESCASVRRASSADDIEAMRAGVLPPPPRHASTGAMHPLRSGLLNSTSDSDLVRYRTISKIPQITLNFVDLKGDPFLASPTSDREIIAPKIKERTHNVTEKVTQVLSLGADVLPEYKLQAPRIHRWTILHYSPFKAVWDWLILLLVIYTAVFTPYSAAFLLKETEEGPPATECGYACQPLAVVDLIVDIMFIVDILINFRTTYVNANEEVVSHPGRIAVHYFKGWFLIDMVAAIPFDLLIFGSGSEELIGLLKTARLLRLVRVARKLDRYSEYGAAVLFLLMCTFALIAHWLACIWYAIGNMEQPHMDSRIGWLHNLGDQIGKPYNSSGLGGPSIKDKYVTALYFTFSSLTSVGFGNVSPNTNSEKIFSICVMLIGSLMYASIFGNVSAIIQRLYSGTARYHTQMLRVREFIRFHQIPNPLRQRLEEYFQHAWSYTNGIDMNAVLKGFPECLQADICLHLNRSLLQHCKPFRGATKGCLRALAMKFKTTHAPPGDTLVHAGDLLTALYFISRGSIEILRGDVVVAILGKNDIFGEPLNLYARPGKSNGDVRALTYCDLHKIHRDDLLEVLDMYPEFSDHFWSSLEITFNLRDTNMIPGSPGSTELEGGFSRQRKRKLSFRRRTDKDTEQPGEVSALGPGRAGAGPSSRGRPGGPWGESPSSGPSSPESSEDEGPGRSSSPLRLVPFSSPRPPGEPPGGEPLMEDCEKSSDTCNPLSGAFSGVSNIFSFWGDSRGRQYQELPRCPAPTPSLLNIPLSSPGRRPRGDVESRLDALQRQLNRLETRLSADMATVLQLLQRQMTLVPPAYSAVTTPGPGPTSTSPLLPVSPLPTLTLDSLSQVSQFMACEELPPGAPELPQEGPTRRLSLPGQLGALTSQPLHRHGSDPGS
Peroxisome proliferator-activated receptor alpha (Homo sapiens), sequence (Q07869 whole entry, looked up, the tested form may be a part): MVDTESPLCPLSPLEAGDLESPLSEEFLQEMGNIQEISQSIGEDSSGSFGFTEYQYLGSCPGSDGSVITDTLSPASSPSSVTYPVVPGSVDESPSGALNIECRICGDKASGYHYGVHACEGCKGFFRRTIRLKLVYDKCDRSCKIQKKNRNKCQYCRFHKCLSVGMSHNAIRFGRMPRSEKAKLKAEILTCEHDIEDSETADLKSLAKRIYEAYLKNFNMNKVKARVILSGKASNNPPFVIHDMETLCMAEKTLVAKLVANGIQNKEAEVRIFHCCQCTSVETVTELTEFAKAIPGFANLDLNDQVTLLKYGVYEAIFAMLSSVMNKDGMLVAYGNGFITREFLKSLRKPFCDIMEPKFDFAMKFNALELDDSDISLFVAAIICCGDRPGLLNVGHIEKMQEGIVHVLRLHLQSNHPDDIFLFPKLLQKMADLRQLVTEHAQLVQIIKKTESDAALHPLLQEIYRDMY
Nuclear receptor subfamily 1 group I member 2 (Rattus norvegicus), sequence (Q9R1A7 whole entry, looked up): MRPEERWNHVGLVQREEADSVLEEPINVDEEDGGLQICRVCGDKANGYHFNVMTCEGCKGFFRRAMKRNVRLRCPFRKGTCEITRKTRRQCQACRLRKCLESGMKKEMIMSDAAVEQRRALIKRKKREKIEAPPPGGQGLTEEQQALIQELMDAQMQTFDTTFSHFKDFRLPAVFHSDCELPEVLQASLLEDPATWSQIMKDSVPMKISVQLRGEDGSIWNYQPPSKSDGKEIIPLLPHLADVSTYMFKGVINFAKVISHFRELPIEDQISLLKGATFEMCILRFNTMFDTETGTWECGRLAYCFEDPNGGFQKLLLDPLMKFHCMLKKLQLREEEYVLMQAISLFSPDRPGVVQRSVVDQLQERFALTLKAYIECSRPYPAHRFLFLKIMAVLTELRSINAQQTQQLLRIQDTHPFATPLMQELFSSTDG

For `O=Cc1ccccc1`, the result in test [1], in test [11], in test [14], in [17] and in test [22] was inactive. In addition, the max response in test [2] was -3.83%; in test [3], 10.9% (inactive); in test [12], -3.46% (inactive); in test [15], -4.29% (inactive); in [16], -12% (inactive); in test [21] it was 2.23% (inactive). In addition, in test [4], the activity change % (negative = inhibition) was 12% (inactive). In addition, the Potency entry in test [5], in test [6], in test [7], in test [9], in test [10] and in test [13] was “inactive” throughout. For the same molecule, the Potency result in test [18], in test [19] and in test [20] was “inactive” throughout. Besides, the activation in test [8] was -1.08% (inactive).
